The compounds below were run on Fibrinogen (Alexa647-labelled) (assay: Alexa647-fibrinogen binding to printed small molecules – biochemical, small-molecule microarray, 635/667 nm fluorescence, artefact control for SMM control-protein annotation, profiling panel (AID 1131;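 note: z-score merges 667 nm fluorescence with per-spot signal-to-noise over triplicate slides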)). Conditions: fibrinogen-A647 binding fluorescence, higher = more signal.

| Structure (SMILES) | composite z-score |
| --- | --- |
| COCC(=C=CC[C@@H](O)c1ccc(CO)o1)CCO | -0.23 |
| CC(C)N1C(=O)c2ccccc2[C@@H](C(=O)NCCCN(C)C)[C@@H]1c1ccc(CO)cc1 | -0.305 |
| C=C[C@@H](COC(C)=O)N(Cc1ccc([N+](=O)[O-])cc1)S(=O)(=O)c1ccc(Br)cc1 | 0.958 |
| CC(C)C(=C=CC[C@@H](O)c1ccccc1OCCO)C[C@@H](O)c1ccccn1 | 0.694 |
| C=CCNC(=O)[C@@H]1[C@H]2C(=O)O[C@H](c3ccccc3)[C@H](c3ccccc3)N2[C@H](c2ccc(O)cc2)[C@@]12C(=O)N(C(=O)OCCOC)c1ccccc12 | 0.945 |
| CC(C)(C)OC(=O)CC[C@@]1(C(=O)NCCN2CCOCC2)N=C(c2ccc(OCCCO)cc2)O[C@@H]1c1ccccc1 | 1.01 |
| N#Cc1ccc(NN2C(C(O)C3CCCCC3)C=CC3C(=O)N(c4ccccc4)C(=O)C32)cc1 (stereo unspecified) | 1.03 |
| C=CCN1C(=O)[C@]2(O[C@H](CCO)[C@@H]([Si](C)(C)c3ccc(OC)cc3)[C@@H]2C)c2cc(NC(=O)[C@H](C)O)ccc21 | 0.762 |
| O=C1O[C@H](c2ccccc2)[C@H](c2ccccc2)N2[C@H]1[C@@H](C(=O)N1CCN(c3ncccn3)CC1)[C@]1(C(=O)Nc3ccccc31)[C@H]2c1ccc(OCCO)cc1 | -0.206 |
| O=C1OCCC/C=C\[C@H]2OC34C=CCN(Cn5nnc6ccccc65)C(=O)[C@H]3N(CCCCCO)C(=O)[C@@H]4C12 (stereo partly specified) | -1.02 |
| COc1cc2c(cc1OC)CN(C(=O)[C@@H]1[C@H]3C(=O)O[C@H](c4ccccc4)[C@H](c4ccccc4)N3[C@H](c3ccccc3OCCO)[C@@]13C(=O)Nc1ccc(C#CCNC(N)=O)cc13)CC2 | 0.933 |
| COC(=O)[C@@]1(Cc2ccccc2)[C@H]2c3cc(C(=O)N4CCCC4)n(C)c3C[C@H]2CN1C(=O)c1ccccc1 | 1.03 |
| O=C1O[C@H](c2ccccc2)[C@H](c2ccccc2)N2[C@H]1[C@@H](C(=O)Nc1nc3ccccc3s1)[C@]1(C(=O)Nc3ccccc31)[C@H]2c1ccc(O)cc1 | 0.921 |
| CCN(CC)c1ccc(N2CC=CC34O[C@@H]5C=CCCOC(=O)C5[C@H]3C(=O)N(CCCCCO)[C@@H]4C2=O)cc1 (stereo partly specified) | -0.471 |
| COCCOC(=O)N1C(=O)[C@@]2(c3cc(C#CCC(C(=O)OC)C(=O)OC)ccc31)[C@H](c1ccc(O)cc1)N1[C@H](c3ccccc3)[C@H](c3ccccc3)OC(=O)[C@H]1[C@@H]2C(N)=O | 0.75 |
| NC(=O)NCC#Cc1ccc2c(c1)[C@]1(C(=O)N2)[C@H](C(=O)N2CCCCCCC2)[C@H]2C(=O)O[C@H](c3ccccc3)[C@H](c3ccccc3)N2[C@@H]1c1ccc(OCCO)cc1 | 0.909 |
| CC(C)N1CC=CC23O[C@@H]4C=CCOC(=O)[C@@H]4[C@H]2C(=O)N(CCO)[C@@H]3C1=O (stereo partly specified) | -0.766 |
| COc1ccc(CCNC(=O)[C@@]2(c3ccc([N+](=O)[O-])cc3)CC(=O)N(CC34CC5CC(CC(C5)C3)C4)[C@@H]2c2ccc(CO)cc2)cc1 | 0.347 |
| COCCOC(=O)N1C(=O)[C@@]2(c3ccccc31)[C@H](C(=O)NC[C@H](O)c1ccccc1)[C@H]1C(=O)O[C@H](c3ccccc3)[C@H](c3ccccc3)N1[C@@H]2c1ccc(OCCO)cc1 | 0.715 |
| COc1ccc(C(O)C2C=CC3C(=O)NC(=O)C3N2Nc2ccccn2)cc1OCc1ccccc1 (stereo unspecified) | 0.816 |
| COCCOC(=O)N1C(=O)[C@@]2(c3cc(C#CC4=CCCCC4)ccc31)[C@H](C(=O)NC[C@H](O)c1ccccc1)[C@H]1C(=O)O[C@H](c3ccccc3)[C@H](c3ccccc3)N1[C@@H]2c1ccc(O)cc1 | 0.86 |
| COc1ccc([Si](C)(C)[C@@H]2[C@@H](CCn3cc([C@H](O)c4ccccc4)nn3)O[C@]3(C(=O)N(Cc4ccc(N5C(=O)c6cccc7cccc5c67)cc4)c4ccccc43)[C@H]2C)cc1 | -0.151 |
| [N-]=[N+]=NCc1ccccc1C[C@]1(C(=O)O)N=C(c2ccc(OCCCO)cc2)O[C@H]1c1ccccc1CN=[N+]=[N-] | 1.02 |
| CC(C)NC(=O)[C@@H]1c2ccccc2C(=O)N(Cc2ccccc2)[C@H]1c1ccc(CO)cc1 | -0.367 |
| COCCOC(=O)N1C(=O)[C@@]2(c3cc(C#CCNC(N)=O)ccc31)[C@H](c1ccccc1OCCO)N1[C@H](c3ccccc3)[C@H](c3ccccc3)OC(=O)[C@H]1[C@@H]2C(N)=O | 0.963 |
| O=C1C2C=CC(C(O)c3ccc(B(O)O)cc3)N(Nc3ccccc3)C2C(=O)N1c1ccccc1 (stereo unspecified) | -0.0877 |
